Compounds without any hit were thinned out: in the full panel of roughly 79,000, 15% have a hit. Activity calls are given as the source filed them. Rule as the data show it: active = growth inhibition above about 70%; inactive = the rest.
How the values were obtained:
[1] = NCI Yeast Anticancer Drug Screen. Data for the wt2 strain (AID 169);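 also: 0% = growth of vehicle-treated yeast cultures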; settings: S. cerevisiae wt2 strain growth inhibition, hits give high values
Outline: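 Values express reduction in yeast growth under compound treatment, referenced to vehicle-treated cells.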

[2] = NCI Yeast Anticancer Drug Screen. Data for the mlh1 strain (AID 171);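 also: 0% = growth of vehicle-treated control cultures of the same strain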; settings: S. cerevisiae mlh1 strain growth inhibition, hits give high values
Outline: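 Steps: expose the defined-mutant yeast strain to compound; expose a parallel culture to vehicle; measure growth; express compound effect as inhibition relative to the vehicle culture.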

[3] = NCI Yeast Anticancer Drug Screen. Data for the sgs1 strain (AID 173);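 also: 0% = growth of vehicle-only control cultures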; settings: S. cerevisiae sgs1 mutant, hits give high values
Outline: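 Treat defined-mutant yeast with compound; measure growth; calculate inhibition relative to vehicle-treated cells.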

[4] = NCI Yeast Anticancer Drug Screen. Data for the mlh1 rad18 strain (AID 175); settings: S. cerevisiae mlh1 rad18 strain growth inhibition, hits give high values
Outline: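 Test agents were incubated with a yeast strain of defined genotype (DNA damage repair defect). Inhibition of growth was derived by comparison with vehicle-exposed cultures.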

[5] = NCI Yeast Anticancer Drug Screen. Data for the rad18 strain (AID 177); settings: S. cerevisiae rad18 mutant growth inhibition, hits give high values
Outline: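 A genetically defined yeast mutant impaired in DNA damage repair was treated with test compounds, then its growth was measured against cultures receiving vehicle alone.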

[6] = NCI Yeast Anticancer Drug Screen. Data for the rad52 strain (AID 147);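 also: 0% = growth of vehicle-treated control cultures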; settings: S. cerevisiae rad52 mutant growth inhibition, hits give high values
Outline: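 Screen used a yeast mutant impaired in DNA repair. After compound exposure, growth was measured. Values reflect inhibition compared with vehicle-treated cells.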

[7] = NCI Yeast Anticancer Drug Screen. Data for the wt1 strain (AID 149);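 also: 0% = growth of vehicle-treated wt1 cultures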; settings: S. cerevisiae wt1 strain (SPY 50644) growth inhibition, hits give high values
Outline: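 Measured: growth of wt1 yeast under compound versus vehicle treatment, reported as inhibition.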

[8] = NCI Yeast Anticancer Drug Screen. Data for the rad50EPP+ strain (AID 151);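 also: 0% = growth of vehicle-treated control cultures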; settings: S. cerevisiae rad50 mutant strain, hits give high values
Outline: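 Exposing the rad50EPP+ strain to each compound, growth was compared with vehicle-only cultures to give inhibition.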

[9] = NCI Yeast Anticancer Drug Screen. Data for the mgt1 strain (AID 153); settings: S. cerevisiae mgt1 mutant growth inhibition, hits give high values
Outline: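 Genetically defined yeast (mgt1) treated with compound; inhibition of growth expressed against vehicle-treated controls.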

[10] = NCI Yeast Anticancer Drug Screen. Data for the rad50 strain (AID 155);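 also: 0% = growth of vehicle-only cultures of the same strain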; settings: S. cerevisiae rad50 strain growth inhibition, hits give high values
Outline: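 Growth of the mutant yeast was measured after compound exposure and referenced to vehicle-treated cultures.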

[11] = NCI Yeast Anticancer Drug Screen. Data for the mec2-1 strain (AID 157); settings: S. cerevisiae mec2-1 strain, hits give high values
Outline: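 Readout is yeast growth inhibition, normalised to vehicle-treated controls, in the mec2-1 strain exposed to compound.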

[12] = NCI Yeast Anticancer Drug Screen. Data for the rad14 strain (AID 159);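 also: 0% = growth of vehicle-treated control cultures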; settings: S. cerevisiae rad14 strain growth inhibition, hits give high values
Outline: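 Here, inhibition of yeast growth was measured after compound exposure, using a strain with a genetic defect in DNA damage repair and vehicle-treated cultures as the reference.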

[13] = NCI Yeast Anticancer Drug Screen. Data for the sgs1 mgt1 strain (AID 161);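 also: 0% = growth of cultures given vehicle only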; settings: S. cerevisiae sgs1 mgt1 strain, hits give high values
Outline: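 Percent growth inhibition was derived by comparing compound-exposed mutant yeast with vehicle-exposed cultures. The strain carries alterations in DNA damage repair.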

[14] = NCI Yeast Anticancer Drug Screen. Data for the CLN2oe strain (AID 163);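 also: 0% = growth of vehicle-only control cultures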; settings: S. cerevisiae CLN2oe strain, hits give high values
Outline: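 Values reflect how much compound exposure reduced yeast growth, referenced to vehicle-exposed cells. Assay organism is a strain with a defined genetic change affecting cell-cycle control.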

[15] = NCI Yeast Anticancer Drug Screen. Data for the cln2 rad14 strain (AID 165);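 also: 0% = growth equal to vehicle treated cultures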; settings: S. cerevisiae cln2 rad14 strain, hits give high values
Outline: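 Relative to vehicle controls, growth inhibition of compound-treated cln2 rad14 yeast was recorded.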

[16] = NCI Yeast Anticancer Drug Screen. Data for the bub3 strain (AID 167); settings: S. cerevisiae bub3 mutant strain, hits give high values
Outline: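 Whole-cell yeast assay. The mutant strain was incubated with compounds, and growth inhibition was determined by comparison with vehicle-treated cells.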

[17] = at 5.0 µM (retest, dose inferred, filed as 0.5)
[18] = at 50.0 µM (retest, dose inferred, filed as 5.0)

Measured: growth inhibition

CC(/C=C/c1ccc2c(c1)OCO2)[N+](=O)[O-] (centres undefined)
active: [1]; at 3.7 µM 97% | [1]; at 11.0 µM 100% | [1]; at 33.0 µM 100% | [1]; at 100.0 µM 100% | [2]; at 11.0 µM 99% | [2]; at 33.0 µM 99% | [2]; at 100.0 µM 99% | [3]; at 3.7 µM 82% | [3]; at 11.0 µM 99% | [3]; at 33.0 µM 99% | [3]; at 100.0 µM 99% | [4]; [18] 98% | [4]; at 50.0 µM 99.4% | [5]; at 11.0 µM 99% | [5]; at 33.0 µM 99% | [5]; at 100.0 µM 99%
inactive: [1]; at 1.2 µM 10% | [2]; at 1.2 µM -2% | [2]; at 3.7 µM 64% | [3]; at 1.2 µM 30% | [4]; [17] 66% | [5]; at 1.2 µM 10% | [5]; at 3.7 µM 58%

O=C(OCCN1CCCCCC1)C(c1ccsc1)C1CCCCC1 (centres undefined)
active: [10]; at 50.0 µM 81.9% | [13]; at 50.0 µM 84% | [14]; at 100.0 µM 72% | [15]; [17] 81% | [16]; [18] 88% | [16]; at 50.0 µM 83% | [16]; at 100.0 µM 79% | [1]; at 100.0 µM 72% | [4]; at 50.0 µM 79.4%
inactive: [6]; at 1.2 µM 15% | [6]; at 3.7 µM 14% | [6]; at 11.0 µM 50% | [6]; at 33.0 µM 57% | [6]; at 100.0 µM 50% | [7]; at 1.2 µM -67% | [7]; at 3.7 µM 13% | [7]; at 11.0 µM 16% | [7]; at 33.0 µM 19% | [7]; at 100.0 µM 19% | [8]; at 1.2 µM -1% | [8]; at 3.7 µM -1% | [8]; at 11.0 µM -1% | [8]; at 33.0 µM 0% | [8]; at 100.0 µM 2% | [9]; at 1.2 µM 8% | [9]; at 3.7 µM 21% | [9]; at 11.0 µM 34% | [9]; at 33.0 µM 36% | [9]; at 100.0 µM 37% | [10]; at 1.2 µM 11% | [10]; at 3.7 µM 17% | [10]; [17] 13% | [10]; at 11.0 µM 25% | [10]; at 33.0 µM 29% | [10]; [18] 39% | [10]; at 100.0 µM 46% | [11]; at 1.2 µM 3% | [11]; at 3.7 µM 10% | [11]; [17] -5% | [11]; at 11.0 µM 17% | [11]; at 33.0 µM 27% | [11]; [18] 13% | [11]; at 50.0 µM 33.4% | [11]; at 100.0 µM 32% | [12]; at 1.2 µM 35% | [12]; at 3.7 µM 36% | [12]; at 11.0 µM 40% | [12]; at 33.0 µM 43% | [12]; at 100.0 µM 52% | [13]; [17] 4% | [13]; [18] 55% | [14]; at 1.2 µM 10% | [14]; at 3.7 µM 32% | [14]; at 11.0 µM 51% | [14]; at 33.0 µM 57% | [15]; [18] 49% | [15]; at 50.0 µM 63.5% | [16]; at 1.2 µM 4% | [16]; at 3.7 µM 14% | [16]; [17] 61% | [16]; at 11.0 µM 37% | [16]; at 33.0 µM 58% | [1]; at 1.2 µM 6% | [1]; at 3.7 µM 17% | [1]; at 11.0 µM 22% | [1]; at 33.0 µM 39% | [2]; at 1.2 µM 8% | [2]; at 3.7 µM 21% | [2]; at 11.0 µM 24% | [2]; at 33.0 µM 29% | [2]; at 100.0 µM 35% | [3]; at 1.2 µM 17% | [3]; at 3.7 µM 29% | [3]; at 11.0 µM 34% | [3]; at 33.0 µM 31% | [3]; at 100.0 µM 40% | [4]; [17] 2% | [4]; [18] 33% | [5]; at 1.2 µM 7% | [5]; at 3.7 µM 18% | [5]; at 11.0 µM 34% | [5]; at 33.0 µM 34% | [5]; at 100.0 µM 43%

O=Nc1c(NO)ccc2nn(-c3ccccc3)nc12
active: [6]; at 11.0 µM 98% | [6]; at 33.0 µM 98% | [6]; at 100.0 µM 98% | [7]; at 11.0 µM 96% | [7]; at 33.0 µM 98% | [7]; at 100.0 µM 96% | [9]; at 11.0 µM 98% | [9]; at 33.0 µM 98% | [9]; at 100.0 µM 99% | [10]; at 11.0 µM 96% | [10]; at 33.0 µM 97% | [10]; [18] 99% | [10]; at 100.0 µM 98% | [11]; at 11.0 µM 95% | [11]; at 33.0 µM 98% | [11]; [18] 99% | [11]; at 50.0 µM 88.5% | [11]; at 100.0 µM 97% | [12]; at 11.0 µM 97% | [12]; at 33.0 µM 98% | [12]; at 100.0 µM 98% | [13]; [18] 99% | [13]; at 50.0 µM 87.2% | [14]; at 11.0 µM 97% | [14]; at 33.0 µM 98% | [14]; at 100.0 µM 98% | [15]; [18] 99% | [15]; at 50.0 µM 89.1% | [16]; at 11.0 µM 95% | [16]; at 33.0 µM 98% | [16]; [18] 99% | [16]; at 50.0 µM 90.4% | [16]; at 100.0 µM 97% | [1]; at 11.0 µM 96% | [1]; at 33.0 µM 99% | [1]; at 100.0 µM 98% | [2]; at 11.0 µM 97% | [2]; at 33.0 µM 98% | [2]; at 100.0 µM 98% | [3]; at 3.7 µM 79% | [3]; at 11.0 µM 98% | [3]; at 33.0 µM 99% | [3]; at 100.0 µM 98% | [4]; [17] 77% | [4]; [18] 98% | [4]; at 50.0 µM 91.5% | [5]; at 1.2 µM 79% | [5]; at 3.7 µM 90% | [5]; at 11.0 µM 97% | [5]; at 33.0 µM 97% | [5]; at 100.0 µM 97%
inactive: [6]; at 1.2 µM 29% | [6]; at 3.7 µM 68% | [7]; at 1.2 µM 12% | [7]; at 3.7 µM 27% | [8]; at 1.2 µM 22% | [8]; at 3.7 µM 33% | [8]; at 11.0 µM 51% | [8]; at 33.0 µM 65% | [8]; at 100.0 µM 66% | [9]; at 1.2 µM -1% | [9]; at 3.7 µM 24% | [10]; at 1.2 µM 12% | [10]; at 3.7 µM 42% | [10]; [17] 18% | [10]; at 50.0 µM 38% | [11]; at 1.2 µM 9% | [11]; at 3.7 µM 36% | [11]; [17] 1% | [12]; at 1.2 µM 7% | [12]; at 3.7 µM 31% | [13]; [17] 14% | [14]; at 1.2 µM 5% | [14]; at 3.7 µM 35% | [15]; [17] 37% | [16]; at 1.2 µM 3% | [16]; at 3.7 µM 45% | [16]; [17] 1% | [1]; at 1.2 µM 25% | [1]; at 3.7 µM 41% | [2]; at 1.2 µM 6% | [2]; at 3.7 µM 30% | [3]; at 1.2 µM 61%

— PubChem BioAssay (NCI)
